Screening results: PubChem BioAssay, several laboratories
Compounds with a hit are over-represented: about 3.7% of the library has one in this group of screens.
PfHsp90 yeast 2 – inhibits growth of yeast expressing Plasmodium falciparum Hsp90; S. cerevisiae expressing PfHsp90, BacTiter-Glo ATP, 48 h; yeast lacking PDR1 and PDR3 efflux regulators; actives 0.32% (n = 310,000); inhibition, % at 9.4 µM;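 active = every replicate shows inhibition above about 80%, whatever the replicate mean, limit read from the data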;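 also: 0% = DMSO neutral controls and 100% = 20 µM radicicol positive controls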
TIM10 inh – inhibits growth of TIM10 yeast strain; actives 1.4% (n = 330,000); AID 463195; inhibition, % at 10 µM; S. cerevisiae TIM10 strain growth, BacTiter-Glo luminescence, 24 h;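 active = inhibition of 40% or more at the single tested concentration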;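 also: wild-type TIM10 isogenic control strain grown at permissive 25 °C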
V-ATPase pHluor – regulators of yeast V-ATPase proton transport; S. cerevisiae, pHLuorin cytosolic pH fluorescence; response, % at 10 µM; actives 0.37% (n = 350,000); AID 504577; in the data active = response mostly above about 7.3%, no sharp cut-off; inactive = mostly below about 5.4%; also: actives read high
tim23-1 inh – inhibits growth of tim23-1 mutant yeast. S. cerevisiae tim23-1 growth, BacTiter-Glo luminescence, 24 h. inhibition, % at 20 µM. actives 1.3% (n = 330,000);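 active = growth inhibition of the mutant yeast at or above 50%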;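 also: temperature-sensitive mutant grown at 25 °C; plate controls were DMSO-treated mutant yeast for no effect and medium wells lacking yeast for full effect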
tim10-1 inh – growth inhibitors of tim10-1 mutant yeast; actives 2.2% (n = 330,000); AID 463190; S. cerevisiae tim10-1 ts strain growth, BacTiter-Glo, 24 h; inhibition, % at 20 µM;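 active = inhibition of at least 40%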;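 also: mutant grown at 25 °C; 0% = DMSO wells with yeast and 100% = wells holding no yeast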
tim10-1 confirm – tim10-1 yeast growth inhibition, confirmed; shares compounds with tim10-1 inh; S. cerevisiae tim10-1 ts strain growth, BacTiter-Glo, 24 h; inhibition, % at 20 µM; actives 56% (n = 7,400);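 active = inhibition of yeast growth at or above a set limit in either of two repeat tests at 20 µM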;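 also: tim10-1 mutant grown at permissive 25 °C to find synthetic lethal compounds; 0% = DMSO yeast wells and 100% = medium wells without yeast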
Starred values were filed as active, the others as inactive; x = not tested or not shown.

SMILES	PfHsp90 yeast 2	TIM10 inh	V-ATPase pHluor	tim23-1 inh	tim10-1 inh	tim10-1 confirm
COc1ccc(-c2nnc3c4ccccc4c(C)nn23)cc1	x	10	1	43	49*	26
CCCOc1ccc(Cn2c(=O)oc3ccc(C)cc32)cc1	-13	20	3	39	32	x
Cc1ccc(CNC(=O)CCC(=O)Nc2nnc(C(C)C)s2)cc1	9	6	1	10	9	x
Cc1ccc(C(=O)c2no[n+]([O-])c2C(=O)c2ccc(C)cc2)cc1	128*	1	0	47	44*	60*
CCOC(=O)/C(=C/c1ccc(Cl)cc1)NC(=O)c1ccco1	-4	-7	0	29	40*	18
O=C(NCc1ccc(F)cc1)c1cc2ccccc2o1	0	-20	-5	14	-6	x
CCCc1cc(=O)n2[nH]c(C)c(-c3ccc(OC)cc3)c2n1	-3	11	-3	17	-7	x
CC1C(=O)N2CCCc3cc(NC(=O)C(=O)NCCc4ccccc4)cc1c32 (stereo unspecified)	4	15	0	16	30	x
COc1cc(/C=C2/CCc3ccccc3C2=O)cc(OC)c1OC	1	40	-5	42	41*	29
CC(=O)Nc1ccccc1NC(=O)c1ccc(C)c(C)c1	-6	9	-2	12	9	x
Cc1ccc(NNC(=O)c2ccno2)c(C)c1	4	1	-3	-2	-10	x
C=CCC[C@H](Cc1ccc(F)cc1)C(=O)OC[C@H](Cc1c[nH]c2ccccc12)NC(=O)[C@@H](CC=C)CC(=O)N[C@H](CO)Cc1ccccc1	-17	0	0	20	12	x
CC(C)c1ccc(S(=O)(=O)N2CCN(C(=O)CCNC(=O)Nc3ccccc3)CC2)cc1	-10	12	3	21	18	x
O=C(c1ccc(-c2ccccc2)cc1)N1CCN(c2ncccn2)CC1	-16	30	-3	31	43*	25
COc1ccc(-c2cc(-c3ccccc3)c(C#N)c(SCC(=O)Nc3ncc(C)s3)n2)cc1	-19	10	2	21	42*	19
CC(C)(C)C1CCc2c(C(=O)NNC(=O)/C=C/C(=O)O)csc2C1 (stereo unspecified)	5	10	-5	-2	3	x
CCOC(=O)c1cccc(NC(=O)c2ccc(-n3cnnn3)cc2)c1	-5	-3	-1	7	7	x
O=c1c(-c2nnc(SCc3ccc(Cl)cc3)o2)cccn1Cc1ccccc1	x	14	-3	38	46*	19
O=C(c1cc2cc(F)ccc2[nH]1)N1CCN(Cc2ccc3c(c2)OCO3)CC1	-6	20	14*	30	44*	-18
COc1ccc(-n2c(=S)[nH]c3ccccc32)cc1	-5	28	-1	26	42*	15
COc1ccc(NC(=O)CN(C)C(=O)c2cn(-c3ccccc3)nc2-c2ccc(Cl)cc2)cc1	x	14	0	36	41*	20
CN1CCN(/N=C/c2ccc(-c3ccccc3)cc2)CC1	1	11	-1	21	-3	x
Cc1occc1C(=O)Nc1cnn(CCCC(=O)O)c1	-17	0	2	14	5	x
O=S(=O)(c1ccc2[nH]ccc2c1)N1CCCCCC1	-33	18	5	39	44*	6
OC1CCN(c2ncnc3c2nnn3Cc2c(F)cccc2Cl)CC1	-1	15	2	17	43*	26
SMILES	PfHsp90 yeast 2	TIM10 inh	V-ATPase pHluor	tim23-1 inh	tim10-1 inh	tim10-1 confirm
O=S(=O)(c1ccccc1)c1cnc(-c2ccccc2)nc1N1CCCCC1	18	4	-3	17	-6	x
CCC1CN(C(=O)NCc2ccc(F)cc2)c2cc(C)ccc2O1 (stereo unspecified)	-42	10	6	21	41*	24
COC(=O)C1CCN(C(=O)c2ccc3nccnc3c2)CC1	-3	6	1	-7	-4	x
c1cncc(-c2nc(N3CCCCCC3)c3ccccc3n2)c1	14	26	0	44	50*	32*
CN(C)c1ccc(/C=C/C=C2/SC(=S)N(c3ccccc3)C2=O)cc1	45	36	1	46	44*	29*
COc1ccc(S(=O)(=O)N2CCN3CCCC3C2)cc1 (stereo unspecified)	-1	6	0	-1	-6	x
CC(=O)c1cccc(CN2CCCC(C(=O)Nc3ccc(-c4ccco4)cc3)C2)c1 (stereo unspecified)	-23	25	-3	27	31	x
COc1ccc(-c2[nH]ncc2-c2ccc3c(c2)OCCO3)c(O)c1	x	35	-5	46	40*	28
CCOc1cc(/C=C2\SC(=Nc3ccc(CC)cc3)NC2=O)ccc1OCC(=O)O	-19	-7	5	12	13	x
COc1ccc(C(CNC(=O)c2oc3ccc(Cl)cc3c2C)N2CCCCC2)cc1 (stereo unspecified)	0	18	-1	25	47*	0
COc1ncnc2c1ncn2CCCN(C)CCc1ccccn1	x	x	-3	x	x	x
CSc1ccc(S(=O)(=O)NCc2ccc(C)cc2)cc1	9	35	4	45	44*	37*
COc1ccc(OC)c(N=c2ssnc2Cl)c1	x	12	3	25	47*	32*
CC(=O)Nc1ccc(NC(=O)c2nc(S(=O)(=O)Cc3cccc(C)c3)ncc2Cl)cc1	-13	19	2	24	3	x
O=c1ccc2cc(S(=O)(=O)N3CCN(c4ccc(Cl)cc4)CC3)ccc2o1	20	3	-5	-16	-6	x
Cc1nnc(N/N=C/c2cccc(OCc3ccc(Cl)c(Cl)c3)c2)n1N	-11	24	-2	41	43*	36*
O=C(NCCC1=CCCCC1)NC12CC3CC(CC(C3)C1)C2	-27	36	0	33	41*	32*
Cc1c(Cl)c([N+](=O)[O-])nn1Cc1ccc(C(=O)Nc2ccc(Cl)cn2)o1	-34	38	-2	42	47*	34*
N#Cc1ccsc1NC(=O)CCN1CCN(C(c2ccccc2)c2ccccc2)CC1	-3	-36	1	-7	-80	x
CCCNC(=S)N1CCN(c2nc(-c3ccc(C)cc3)cs2)CC1	-5	24	0	19	13	x
CCOc1ccccc1NC(=O)CCS(=O)(=O)c1ccc(Br)cc1	14	3	1	36	41*	39*
COc1ccc(N2CCN(C(=O)c3cc(-c4ccc(F)cc4)[nH]c3C)CC2)cc1	4	11	0	32	42*	40*
C=CCc1cccc(CNc2nc3ccccc3n2C(C)C)c1O	18	37	-1	27	43*	34*
COc1ccc(NC(=O)COC(=O)c2ccc(S(=O)(=O)N3CCCCCC3)cc2)c(OC)c1	3	-4	-2	13	9	x
Cc1ccc(O)c(NC(=O)c2onc(C)c2Cl)c1	-2	11	-4	19	-39	x
